Source: ChEMBL document CHEMBL3988442, “University of Dundee, Small-Polar-MMV Screening Library” (2021)
The campaign covered roughly 85,000 compounds. About 440 (0.52%) showed an effect of 50% or more. This excerpt belongs to a sample that is enriched for strong results.

Experiment: In vitro enzyme assay to detect hydrolysis of chlorophenol red-beta-D-[…] directly proportional to the number of Toxoplasma stably expressing beta-galactosidase
Format: functional, organism-based, Toxoplasma gondii
Parameters: scale not given: in the data most compounds retested in dose-response had high values

Compound	Percent Effect (50 µM)	Percent Effect (10 µM)
CC1CCN(C(=O)Cn2cncc(Br)c2=O)CC1	8.773%	
NC(=O)NCC1CCCN1 (stereo not drawn)	26.88%	
O=C(c1ccc(-c2ccc(O)nc2)s1)N1CCSCC1		61.48%
CN1CCC(NC(=O)c2cc3ccccc3s2)C1=O (stereo not drawn)	52.45%	
NCCC(=O)N1CCCC(CCc2ccc(F)cc2)C1 (stereo not drawn)	62.64%	
CCC=C(C)C(=O)NCC(C)N1CCN(CC)CC1 (stereo not drawn)	11.7%	
CCC(CC)C(=O)N1C[C@@H](CO)[C@H](N(C)C)C1	16.3%	
CCNCc1ccc(OCc2ccc3c(c2)OCCO3)cc1.Cl		57.45%
Cc1cn2c(n1)C(CNCC1=Cc3ccccc3OC1)CCC2 (stereo not drawn)		-4.432%
CC(C)(C)Nc1nc(-c2cccnc2)c(-c2ccnc(NCCO)n2)s1		85.15%
O=C(CNc1ccc(Br)cc1)NCc1ncc[nH]1	5.475%	
CN(C)S(=O)(=O)N(CCCO)c1ccccc1Br	-12.8%	
O=C1NCCN1CCNc1cc(C2CC(O)C2)ncn1 (stereo not drawn)	17.22%	
Cn1cc(NC(=O)CCc2ccccn2)cn1	-11.54%	
Cc1cc(NC(=O)C(C)C)n(-c2nc(C)c(C)c(=O)[nH]2)n1		91.77%
CCc1n[nH]c(NC(=O)c2cc(C(C)=O)cs2)n1	-2.258%	
CCc1nc(Nc2cccc(C(=O)NC)c2)c2c(n1)c(C)nn2CC		63.37%

Compound	Percent Effect (50 µM)	Percent Effect (10 µM)
CS(=O)(=O)N[C@H]1CN(c2ccncc2F)C[C@@H]1C1CC1	3.462%	
COCC(N)c1ccccc1 (stereo not drawn)	3.787%	
COc1ccc(C)cc1CNC(=O)C1=NN(c2ccccc2)C(=O)CN1		14.43%
O=C1CCCCN1c1ccc(S(=O)(=O)NC2CC2)cc1	98.35%	
O=C(CSCC(=O)NC1CC1)Nc1ccccc1	16.41%	
Cc1cc(NC(=O)NCc2cccnc2OC2CCCC2)n(C)n1		-3.087%
Cc1[nH]c2ccccc2c1-c1ccnc(NCCN2CCOCC2)n1		-5.812%
COc1ccc(NC(=O)Cn2nc(C)c(C)cc2=O)cc1		-1.054%
COc1ccc(CN)c(F)c1	0.131%	
CCN(Cc1nonc1C)C(=O)c1cc(C(F)(F)F)nn1C		29.16%
CNc1ncc2c(n1)CN(CCc1ccc(F)cc1)C2=O		-13.73%
CCN1CC2(CC1=O)CN(Cc1ccco1)CCN(C(=O)C(C)C)C2.O=C(O)C(F)(F)F (stereo not drawn)		-13.42%
O=C(c1cnccn1)N1CCC(CN2CCOCC2)CC1		17.94%
Cn1nnnc1SCCNC(=O)c1cc(Cl)ccc1F	98.81%	
COc1ccc(-c2cc(NCCO)nc(N)n2)cc1C	29.21%	
CCCN(C)C(CO)c1ccc(OC)cc1 (stereo not drawn)	-2.385%	
